This note sets out measurements from PubChem BioAssay (EPA / NIEHS).

Values joined by “and” are separate entries in the source; they are usually repeats but may differ in a detail not shown here. Equal entries are not always repeated. Records with an inconclusive call do not appear. Active and inactive are the calls of the source. Rule for the calls, unless noted: active = hit-call score of the fitted dose curve at least 0.9, where 1 is the maximum; inconclusive = response in the unintended direction; inactive = score below 0.9.

In assay [1] the target is guinea pig Sigma Receptor, Non-selective Binding, SIGMAR1 (gene 100135589) (UniProt Q60492). The assay can be described thus: NVS_OR_gSIGMA_NonSelective: NovaScreen (NVS) Nuclear Receptor Binding Assay for guinea pig Sigma Receptor, Non-selective Binding (AID 2283367). In outline:
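Radioligand displacement on guinea pig brain membranes, read by filter-based scintillation counting 1 h after dosing. Loss of signal versus DMSO; initial duplicate single-point screen at 25 uM, actives followed in concentration series.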

For assay [2], the target named is Estrogen receptor (Homo sapiens) (UniProt P03372). The assay can be described thus: OT_ERa_GFPERaERE_0480: Odyssey Thera (OT) 8-hour HeLa Transcription Induction Assay for Estrogen Receptor (AID 2283381; active = hit-call score of the fitted dose curve at least 0.9, where 1 is the maximum; inactive = score below 0.9). The gist of the method: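 HeLa cells dosed with compound and imaged by fluorescence microscopy at 8 h; GFP induction from an ERE reporter quantified by high-content image analysis and fitted as gain of signal against DMSO baseline.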
Sequence of Estrogen receptor (Homo sapiens) (P03372 whole entry, looked up): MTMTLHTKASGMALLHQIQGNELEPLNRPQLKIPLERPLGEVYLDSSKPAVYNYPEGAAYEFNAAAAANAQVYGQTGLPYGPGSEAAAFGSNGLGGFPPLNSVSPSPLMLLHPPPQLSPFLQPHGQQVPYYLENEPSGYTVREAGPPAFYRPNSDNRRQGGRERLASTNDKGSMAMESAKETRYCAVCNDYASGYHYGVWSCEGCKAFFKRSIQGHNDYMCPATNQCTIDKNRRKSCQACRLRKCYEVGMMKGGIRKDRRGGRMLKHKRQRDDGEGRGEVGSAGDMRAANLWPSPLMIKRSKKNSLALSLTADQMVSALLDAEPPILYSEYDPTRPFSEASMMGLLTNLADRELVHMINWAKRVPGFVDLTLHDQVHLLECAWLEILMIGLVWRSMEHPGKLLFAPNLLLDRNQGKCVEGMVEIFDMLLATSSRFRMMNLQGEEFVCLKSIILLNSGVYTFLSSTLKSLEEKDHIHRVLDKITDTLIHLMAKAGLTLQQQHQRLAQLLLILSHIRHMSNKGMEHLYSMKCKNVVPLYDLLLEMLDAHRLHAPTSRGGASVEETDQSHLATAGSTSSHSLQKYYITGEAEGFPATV

For assay [3] the target is unchanged. The assay can be described thus: OT_ERa_GFPERaERE_0120: Odyssey Thera (OT) 2-hour HeLa Transcription Induction Assay for Estrogen Receptor (AID 2283382). In outline: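 HeLa cells were dosed with test chemical and read 2 hours later for GFP-ERα/ERE-linked fluorescent protein induction by fluorescence microscopy. Gain-of-signal was fitted relative to DMSO baseline, quantified by high content image analysis.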

The target in assay [4] is Retinoic acid receptor RXR-alpha (Homo sapiens) (UniProt P19793). Kind of assay: OT_NURR1_NURR1RXRa_0480: Odyssey Thera (OT) 8-hour HEK293T Protein Complementation Assay for Nurr1/retinoid X receptor (RXR) (AID 2283385). The gist of the method:
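HEK293T cells expressing Nurr1 and RXRα fused to reporter fragments were dosed with compound for 8 hours. Complex formation was read as fluorescence intensity and analysed as gain of signal against DMSO as baseline.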

Assay [5] addresses Peroxisome proliferator-activated receptor gamma (Homo sapiens) (UniProt P37231). Kind of assay: OT_PPARg_PPARgSRC1_0480: Odyssey Thera (OT) 8-hour Protein-Complementation Assay for Peroxisome Proliferator-activated Receptor Gamma / SRC-1 Co-activator (AID 2283387).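 Note: nuclear to cytoplasmic split Venus YFP fluorescence ratio reporting PPARg SRC-1 interaction.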 In outline:
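Protein-fragment complementation in HEK293T: Venus YFP halves (residues 1-158, 159-239, mutated to IFP1/IFP2) fused to PPARg/SRC-1. 8 h exposure; N/C ratio at 488 nm; DMSO negative control.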

For assay [6], the target named is Glucocorticoid receptor (Homo sapiens) (UniProt P04150). The assay can be described thus: NVS_NR_hGR: NovaScreen (NVS) Nuclear Receptor Binding Assay for human Glucocorticoid Receptor (GR) (AID 2283363).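 For AC50: activity is loss of specific radioligand binding signal relative to DMSO.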 The gist of the method: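 Cell-free radioligand displacement assay on extracted human GR, read 16 h after dosing by filter-based scintillation counting. Screened in duplicate at 25 uM, then concentration series for actives; loss of signal versus DMSO baseline.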
Sequence of Glucocorticoid receptor (Homo sapiens) (P04150 whole entry, looked up): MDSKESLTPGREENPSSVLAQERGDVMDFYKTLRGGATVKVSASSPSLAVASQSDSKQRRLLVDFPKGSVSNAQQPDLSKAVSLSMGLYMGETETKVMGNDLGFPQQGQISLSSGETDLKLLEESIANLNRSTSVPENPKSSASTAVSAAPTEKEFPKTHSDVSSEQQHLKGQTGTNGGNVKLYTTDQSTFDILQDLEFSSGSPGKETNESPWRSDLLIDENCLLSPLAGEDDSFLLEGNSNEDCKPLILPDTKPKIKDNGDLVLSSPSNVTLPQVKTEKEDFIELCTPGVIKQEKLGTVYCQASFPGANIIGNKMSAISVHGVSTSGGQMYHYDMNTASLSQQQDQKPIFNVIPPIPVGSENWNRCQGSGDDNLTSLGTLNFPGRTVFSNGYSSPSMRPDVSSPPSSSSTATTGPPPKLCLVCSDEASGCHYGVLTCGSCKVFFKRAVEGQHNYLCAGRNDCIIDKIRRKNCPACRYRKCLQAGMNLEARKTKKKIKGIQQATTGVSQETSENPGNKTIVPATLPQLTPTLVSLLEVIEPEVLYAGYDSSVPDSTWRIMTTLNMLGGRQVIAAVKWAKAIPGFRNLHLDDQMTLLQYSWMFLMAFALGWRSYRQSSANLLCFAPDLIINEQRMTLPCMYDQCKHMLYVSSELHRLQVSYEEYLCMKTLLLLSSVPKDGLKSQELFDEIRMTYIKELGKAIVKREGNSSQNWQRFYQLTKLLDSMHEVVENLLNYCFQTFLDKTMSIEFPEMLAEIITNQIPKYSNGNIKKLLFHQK

In assay [7] the target is Peroxisome proliferator-activated receptor gamma (Homo sapiens) (UniProt P37231). The assay can be described thus: NVS_NR_hPPARg: NovaScreen (NVS) Nuclear Receptor Binding Assay for human Peroxisome Proliferator-activated Receptor gamma (PPARg) (AID 2283370). The gist of the method: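 Cell-free binding to extracted PPARg protein, read by fluorescence polarization 2 h after dosing; loss of signal relative to DMSO baseline marks displacement. Primary screen in duplicate at 25 uM, actives retested in concentration series.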
Sequence of Peroxisome proliferator-activated receptor gamma (Homo sapiens) (P37231 whole entry, looked up, the tested form may be a part): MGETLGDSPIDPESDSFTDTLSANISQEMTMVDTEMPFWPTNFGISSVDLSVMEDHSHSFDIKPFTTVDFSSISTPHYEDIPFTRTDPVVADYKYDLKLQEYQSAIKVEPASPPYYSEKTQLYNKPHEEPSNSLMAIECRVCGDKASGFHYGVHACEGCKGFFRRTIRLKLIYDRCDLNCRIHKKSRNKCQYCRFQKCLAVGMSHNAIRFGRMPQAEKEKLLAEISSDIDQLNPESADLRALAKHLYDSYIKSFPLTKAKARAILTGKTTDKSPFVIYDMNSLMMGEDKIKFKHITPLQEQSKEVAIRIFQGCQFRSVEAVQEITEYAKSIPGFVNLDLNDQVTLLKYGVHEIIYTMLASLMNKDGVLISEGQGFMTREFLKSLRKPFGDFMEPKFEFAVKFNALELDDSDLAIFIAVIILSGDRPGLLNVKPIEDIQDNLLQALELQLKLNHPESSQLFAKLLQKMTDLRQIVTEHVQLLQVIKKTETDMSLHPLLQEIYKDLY

The target of assay [8] is Estrogen receptor beta (Homo sapiens) (UniProt Q92731). Kind of assay: OT_ER_ERbERb_1440: Odyssey Thera (OT) 24-hour HEK293T Protein-Complementation Assay for Estrogen Receptor-beta/-beta Homodimer (AID 2283380).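 Note: scored as signal increase over DMSO baseline for both agonists and antagonists.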 The gist of the method: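 HEK293T cells stably expressing ER beta LBD (aa 310-547) homodimer fragment-complementation reporter, dosed 24 h. Cells formaldehyde-fixed, Draq5-stained; gain in nuclear (agonist) or nuclear plus cytoplasmic (antagonist) fluorescence versus DMSO read by laser scanning cytometry.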
Sequence of Estrogen receptor beta (Homo sapiens) (Q92731 whole entry, looked up, the tested form may be a part): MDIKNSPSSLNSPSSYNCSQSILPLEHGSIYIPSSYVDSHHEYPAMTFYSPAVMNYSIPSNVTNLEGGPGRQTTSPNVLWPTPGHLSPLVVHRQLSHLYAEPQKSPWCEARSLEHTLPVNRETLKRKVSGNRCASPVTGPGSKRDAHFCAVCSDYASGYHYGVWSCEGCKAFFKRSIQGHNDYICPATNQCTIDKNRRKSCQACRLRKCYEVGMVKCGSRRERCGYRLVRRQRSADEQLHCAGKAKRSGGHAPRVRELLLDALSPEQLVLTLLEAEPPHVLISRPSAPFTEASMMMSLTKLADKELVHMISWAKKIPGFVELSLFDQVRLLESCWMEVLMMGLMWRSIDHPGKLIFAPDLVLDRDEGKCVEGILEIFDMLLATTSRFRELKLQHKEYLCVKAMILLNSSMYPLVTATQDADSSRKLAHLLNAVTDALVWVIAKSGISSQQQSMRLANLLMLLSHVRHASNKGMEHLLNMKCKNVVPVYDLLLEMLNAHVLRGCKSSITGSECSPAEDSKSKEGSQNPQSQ

Assay [9] concerns the target Bile acid receptor (Homo sapiens) (UniProt Q96RI1). The assay can be described thus: OT_FXR_FXRSRC1_0480: Odyssey Thera (OT) 8-hour HEK293T Protein-Complementation Assay for Farnesoid X receptor/SRC-1 Co-activator (AID 2283383). In outline:
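HEK293T cells expressing FXR and SRC-1 fused to reporter fragments were dosed with compound for 8 h; fluorescence from the reconstituted reporter marked co-activator recruitment. Gain of signal was fitted against the DMSO baseline.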

The target of assay [10] is Retinoic acid receptor RXR-alpha (Homo sapiens) (UniProt P19793). The assay can be described thus: OT_NURR1_NURR1RXRa_1440: Odyssey Thera (OT) 24-hour HEK293T Protein Complementation Assay for Nurr1/retinoid X receptor (RXR) (AID 2283386). In outline:
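HEK293T cells were dosed with compound and read 24 h later by fluorescence intensity in a protein-fragment complementation format, where Nurr1–RXRα interaction reconstitutes a split reporter. Activity was fitted as gain of signal relative to DMSO baseline.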

The target of assay [11] is mouse Estrogen Receptor alpha (Era), Esr1 (gene 13982) (UniProt P19785). The assay can be described thus: NVS_NR_mERa: NovaScreen (NVS) Nuclear Receptor Binding Assay for mouse Estrogen Receptor alpha (Era) (AID 2283378).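 Note: hit means loss of bound radioligand signal relative to DMSO.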 In outline:
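Cell-free radioligand binding with extracted mouse Era protein; competitive displacement of radiolabelled ligand, read by filter-based scintillation counting 18 hours after dosing. Loss of signal versus DMSO baseline taken as binding; single screening concentration 25 uM, actives followed in concentration series.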

Assay [12] concerns the target human Norepinephrine Transporter (NET), SLC6A2 (gene 6530) (UniProt P23975). The assay can be described thus: NVS_TR_hNET: NovaScreen (NVS) Transporter Assay for human Norepinephrine Transporter (NET) (AID 2283377).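 For AC50: displacement of radioligand from human NET seen as loss of scintillation signal.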 The gist of the method:
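Cell-free radioligand binding using CHO-derived membrane protein expressing human NET, read by filter scintillation counting 1 h after dosing; loss of signal vs DMSO. Initial duplicate screen at 25 uM, actives retested in concentration series.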

Assay [13] has as its target Agonist Androgen Response Element (ARE), AR (gene 367) (UniProt P10275). The assay can be described thus: OT_AR_ARELUC_AG_1440: Odyssey Thera (OT) 24-hour CHO-K1 Luciferase Assay for Agonist Androgen Response Element (ARE) (AID 2283379). The gist of the method: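 CHO-K1 cells carrying an ARE-driven luciferase reporter were exposed to compounds for 24 h. Luminescence was then read after adding a D-luciferin/ATP mix, and activity was scored as a gain in signal over DMSO vehicle.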

In assay [14] the target is Nuclear receptor subfamily 1 group I member 2 (Homo sapiens) (UniProt O75469). The assay can be described thus: NVS_NR_hPXR: NovaScreen (NVS) Nuclear Receptor Binding Assay for human Pregnane X Receptor (PXR) (AID 2283365).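 Note: a drop in FRET signal versus DMSO baseline means the compound binds.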 The gist of the method: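 Cell-free binding assay with extracted human PXR protein, read by TR-FRET 2 h after dosing; loss of signal relative to DMSO baseline indicates binding. Primary screen at 25 uM in duplicate, actives retested in concentration series.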
Sequence of Nuclear receptor subfamily 1 group I member 2 (Homo sapiens) (O75469 whole entry, looked up): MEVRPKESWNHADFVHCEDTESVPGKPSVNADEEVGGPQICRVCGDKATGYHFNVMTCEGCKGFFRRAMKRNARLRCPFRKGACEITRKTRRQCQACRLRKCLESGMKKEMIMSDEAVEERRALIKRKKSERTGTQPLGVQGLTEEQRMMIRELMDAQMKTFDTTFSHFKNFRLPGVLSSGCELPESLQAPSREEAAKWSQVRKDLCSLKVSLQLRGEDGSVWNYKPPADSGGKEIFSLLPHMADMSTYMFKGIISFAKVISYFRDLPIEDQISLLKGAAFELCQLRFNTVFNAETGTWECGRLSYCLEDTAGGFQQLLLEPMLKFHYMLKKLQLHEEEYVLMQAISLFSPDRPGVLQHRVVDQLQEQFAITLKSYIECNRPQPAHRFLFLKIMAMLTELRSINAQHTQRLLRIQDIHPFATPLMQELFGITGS

The target of assay [15] is human Adenosine Transporter (Adot), SLC29A1 (gene 2030) (UniProt Q99808). The assay can be described thus: NVS_TR_hAdoT: NovaScreen (NVS) Transporter Assay for human Adenosine Transporter (Adot) (AID 2283368). In outline: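 U937-derived membranes, cell-free radioligand binding, filter scintillation 1 h after dosing. 25 uM duplicate screen; hits (e.g. 30% inhibition) run in concentration-response up to 50 uM; loss of signal versus DMSO.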

The test system of assay [16] is guinea pig Dopamine Transporter (DAT), gene 100714898. Kind of assay: NVS_TR_gDAT: NovaScreen (NVS) Transporter Assay for guinea pig Dopamine Transporter (DAT) (AID 2283369).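 Note: active compounds lower bound radioligand signal relative to DMSO.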 The gist of the method: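 Guinea pig striatal membranes; radioligand displacement measured by filter-based scintillation counting 2 h after dosing. Initial duplicate screen at 25 uM, then concentration-response up to 50 uM for hits; loss of signal versus DMSO baseline.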

Assay [17] has as its target human Dopamine Transporter (DAT), SLC6A3 (gene 6531) (UniProt Q01959). The assay can be described thus: NVS_TR_hDAT: NovaScreen (NVS) Transporter Assay for human Dopamine Transporter (DAT) (AID 2283374).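 Note: activity means loss of bound radioligand signal relative to DMSO.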 In outline: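 Cell-free radioligand displacement binding at human DAT, 1 h after dosing, with filtration and scintillation counting. Primary screen in duplicate at 25 uM, actives then in concentration series. Loss of bound signal versus DMSO scored.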

Sequence of guinea pig Sigma Receptor, Non-selective Binding, SIGMAR1 (gene 100135589) (Q60492 whole entry, looked up): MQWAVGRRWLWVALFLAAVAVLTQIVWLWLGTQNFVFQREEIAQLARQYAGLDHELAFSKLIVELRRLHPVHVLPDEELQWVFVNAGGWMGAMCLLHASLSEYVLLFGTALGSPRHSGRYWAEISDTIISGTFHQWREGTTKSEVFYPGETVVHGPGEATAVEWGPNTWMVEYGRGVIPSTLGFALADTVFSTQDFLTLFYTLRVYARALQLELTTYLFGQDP
Sequence of Retinoic acid receptor RXR-alpha (Homo sapiens) (P19793 whole entry, looked up, the tested form may be a part): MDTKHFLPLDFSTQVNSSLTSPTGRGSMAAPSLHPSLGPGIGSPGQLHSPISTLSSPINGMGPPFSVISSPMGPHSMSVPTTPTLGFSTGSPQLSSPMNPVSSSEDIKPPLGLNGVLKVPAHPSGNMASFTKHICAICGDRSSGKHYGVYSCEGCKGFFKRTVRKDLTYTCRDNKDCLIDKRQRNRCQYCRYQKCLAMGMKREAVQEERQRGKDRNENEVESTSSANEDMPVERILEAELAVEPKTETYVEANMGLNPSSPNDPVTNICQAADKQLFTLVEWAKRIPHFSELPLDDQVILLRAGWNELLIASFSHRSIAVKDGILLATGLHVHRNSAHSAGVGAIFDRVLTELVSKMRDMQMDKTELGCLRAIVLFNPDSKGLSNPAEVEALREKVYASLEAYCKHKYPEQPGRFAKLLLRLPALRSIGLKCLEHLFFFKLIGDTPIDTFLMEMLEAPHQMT
Sequence of human Norepinephrine Transporter (NET), SLC6A2 (gene 6530) (P23975 whole entry, looked up): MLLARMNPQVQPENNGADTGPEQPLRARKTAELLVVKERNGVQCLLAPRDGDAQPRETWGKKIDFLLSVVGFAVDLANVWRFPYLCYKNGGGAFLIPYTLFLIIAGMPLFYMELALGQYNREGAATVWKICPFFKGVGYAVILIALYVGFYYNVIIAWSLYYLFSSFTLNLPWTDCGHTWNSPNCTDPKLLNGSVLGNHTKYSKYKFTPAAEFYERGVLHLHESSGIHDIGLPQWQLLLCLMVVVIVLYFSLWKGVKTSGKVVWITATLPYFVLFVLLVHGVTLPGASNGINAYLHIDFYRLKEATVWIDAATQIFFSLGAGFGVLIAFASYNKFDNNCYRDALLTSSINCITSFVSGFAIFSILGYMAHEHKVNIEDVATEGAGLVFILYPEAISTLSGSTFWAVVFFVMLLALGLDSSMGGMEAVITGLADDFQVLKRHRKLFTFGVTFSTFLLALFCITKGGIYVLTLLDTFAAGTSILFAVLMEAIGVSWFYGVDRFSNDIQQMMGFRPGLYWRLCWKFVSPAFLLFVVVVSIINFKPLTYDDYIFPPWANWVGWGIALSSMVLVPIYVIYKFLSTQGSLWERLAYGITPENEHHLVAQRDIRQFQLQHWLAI
Sequence of human Dopamine Transporter (DAT), SLC6A3 (gene 6531) (Q01959 whole entry, looked up): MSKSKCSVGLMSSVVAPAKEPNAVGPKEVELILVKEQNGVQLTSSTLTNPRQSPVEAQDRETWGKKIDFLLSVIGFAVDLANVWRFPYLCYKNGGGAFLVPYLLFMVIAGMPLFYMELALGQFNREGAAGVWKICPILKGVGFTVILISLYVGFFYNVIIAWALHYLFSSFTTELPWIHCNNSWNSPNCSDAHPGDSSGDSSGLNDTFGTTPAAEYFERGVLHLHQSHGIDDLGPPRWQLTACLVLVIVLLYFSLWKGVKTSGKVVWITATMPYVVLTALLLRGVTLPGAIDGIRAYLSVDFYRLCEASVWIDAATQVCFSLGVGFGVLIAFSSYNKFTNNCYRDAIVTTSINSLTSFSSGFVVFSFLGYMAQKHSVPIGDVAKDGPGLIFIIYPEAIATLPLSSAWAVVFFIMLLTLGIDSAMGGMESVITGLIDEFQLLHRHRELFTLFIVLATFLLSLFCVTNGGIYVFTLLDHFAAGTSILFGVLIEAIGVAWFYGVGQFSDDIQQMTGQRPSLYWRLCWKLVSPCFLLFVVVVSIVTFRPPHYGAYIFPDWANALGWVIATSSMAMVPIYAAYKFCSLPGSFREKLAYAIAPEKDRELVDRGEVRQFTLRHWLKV

Turning to `Cc1nc(C)nc(N2C[C@@H](C)N(c3ccnc([C@@H](C)O)n3)[C@@H](C)C2)n1`, the AC50 (in general, the concentration at which the activity in the assay is half-maximal) in [1] was 3.21 µM (active). For the same compound, the compound was called inactive in [2], in assay [3], in [4] and in [5].
As for `COc1cc(-c2nc(NC(=O)c3cc4cc(C)cc(C)c4n3CC(=O)O)sc2CCC2CCCCC2)c(OC)cc1Cl`, the call in assay [6], in assay [8], in [3], in assay [9] and in assay [5] was inactive. Besides, the AC50 in assay [7] was 181 nM (active); in assay [2], 66.2 µM (active); in assay [4] it was 10.3 µM (active) and 10 µM (active); in [10], 10.3 µM (active) and 9.86 µM (active).
On to `CCCCCCC(=O)OCC`, for which the outcome in assay [1], in assay [11], in assay [8], in assay [2], in assay [3] and in [4] was inactive. For the same compound, the compound was classed as inactive in assay [5].
With `CCOc1ccc2c(c1)C(C)=CC(C)(C)N2`, the AC50 in [1] is 16.4 µM (active). Also, the call in [7], in [12], in assay [13], in assay [2], in assay [3] and in assay [4] was inactive. The compound was called inactive in [10] and in assay [5].
As to `CCCCC(CC)COC(=O)CC(C(=O)OCC(CC)CCCC)S(=O)(=O)O` (stereo unspecified), the AC50 in assay [6] was 5.89 µM (active); in [14], 1.03 µM (active); in assay [15] it was 19.1 µM (active); in [16], 20.6 µM (active); in assay [7], 221 nM (active); in [17], 8.14 µM (active). Further, the results for the AC50 in [12], in assay [2] and in assay [3] were 10.2 µM (active), 22.8 µM (active) and 21.3 µM (active), respectively. For the same compound, the outcome in [8], in [4] and in [5] was inactive.
For the compound `CC(=O)OC/C=C(\C)CCC=C(C)C`, the outcome in assay [14], in assay [7], in [2], in assay [3], in assay [4] and in assay [10] was inactive. Also, the result in [5] was inactive.
For `Cc1oc(-c2ccccc2)nc1CCOc1cccc2c1ccn2CCC(=O)O`, the AC50 in assay [1] is 11 µM (active); in [7], 2270 nM (active); in [5], 2.57 µM (active) and 4.49 µM (active). For the same compound, the compound was called inactive in assay [8], in [2], in assay [3] and in assay [4].
